This is an account of results in paper PMC4336329 (PLoS ONE, 2015).

The campaign covered roughly 310,000 compounds. About 2,200 (0.71%) showed an effect of 50% or more. The effect is printed as a negative number. The list comes from a sample in which strong results are over-represented; it also holds similar structures and randomly drawn compounds.

Sequence of human ether-à-go-go-related gene (hERG) potassium channel (Q12809 whole entry, looked up): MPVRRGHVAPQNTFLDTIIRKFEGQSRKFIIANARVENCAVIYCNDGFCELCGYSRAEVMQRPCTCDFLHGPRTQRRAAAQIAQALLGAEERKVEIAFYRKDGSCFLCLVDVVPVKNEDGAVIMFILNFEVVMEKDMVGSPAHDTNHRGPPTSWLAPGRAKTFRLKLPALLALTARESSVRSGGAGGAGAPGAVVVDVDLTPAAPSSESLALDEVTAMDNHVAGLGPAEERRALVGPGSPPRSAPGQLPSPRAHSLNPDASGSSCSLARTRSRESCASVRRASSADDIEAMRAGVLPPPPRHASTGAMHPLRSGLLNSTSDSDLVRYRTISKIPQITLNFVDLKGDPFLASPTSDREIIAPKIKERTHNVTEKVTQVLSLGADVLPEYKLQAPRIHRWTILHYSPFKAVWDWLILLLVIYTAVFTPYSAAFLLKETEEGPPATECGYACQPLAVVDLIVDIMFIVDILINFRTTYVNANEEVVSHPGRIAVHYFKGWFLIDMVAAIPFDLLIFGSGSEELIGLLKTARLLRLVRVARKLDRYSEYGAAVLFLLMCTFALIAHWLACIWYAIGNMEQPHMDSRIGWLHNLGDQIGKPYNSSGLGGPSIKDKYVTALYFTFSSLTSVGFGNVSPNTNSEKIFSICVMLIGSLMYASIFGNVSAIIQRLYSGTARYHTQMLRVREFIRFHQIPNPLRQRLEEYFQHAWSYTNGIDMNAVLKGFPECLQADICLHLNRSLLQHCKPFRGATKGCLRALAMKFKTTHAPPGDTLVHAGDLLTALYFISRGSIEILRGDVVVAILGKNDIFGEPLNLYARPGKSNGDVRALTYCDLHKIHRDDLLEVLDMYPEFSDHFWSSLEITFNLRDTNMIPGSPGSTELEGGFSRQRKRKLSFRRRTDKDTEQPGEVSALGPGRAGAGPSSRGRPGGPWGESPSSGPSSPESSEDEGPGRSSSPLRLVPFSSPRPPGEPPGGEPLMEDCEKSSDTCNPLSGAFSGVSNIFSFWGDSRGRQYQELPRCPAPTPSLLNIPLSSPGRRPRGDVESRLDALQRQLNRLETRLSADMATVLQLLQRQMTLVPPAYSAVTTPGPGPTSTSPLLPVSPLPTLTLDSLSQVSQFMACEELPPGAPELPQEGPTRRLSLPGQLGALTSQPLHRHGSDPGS

This assay has as its target human ether-à-go-go-related gene (hERG) potassium channel (human, UniProt Q12809). Kind of assay: primary screen, population patch clamp on CHO cells stably expressing hERG; higher = less effect of the substance.
On to `Cc1nc(C)c(C(=O)NCc2ccccc2Cl)o1`, for which the “hERG current change (%, negative = inhibition) at 1uM” value is on record as 10.8%.

Take `COc1cccc(CC2(CO)CCCN(Cc3ccc(CN4CCCCC4)s3)C2)c1` (stereo not shown): the “hERG current change (%, negative = inhibition) at 1uM” value is on record as 0.717%.

Take `Cc1ccc(S(=O)(=O)N2CCN(C(=O)c3cc(S(=O)(=O)N(C)C)ccc3N3CCCC3)CC2)cc1`: the “hERG current change (%, negative = inhibition) at 1uM” value was 13.1%.

In the case of `Cc1cc(C)c2cc(C#N)c(SCC(=O)NCC3CCCO3)nc2c1` (stereo not shown), the “hERG current change (%, negative = inhibition) at 1uM” value is listed as -2.04%.

For `COc1ccc(C(=O)NCC(=O)OC2CCCCC2=O)cc1` (stereo not shown), the “hERG current change (%, negative = inhibition) at 1uM” value was -0.0213%.

Consider `O=C1CCC([N+](=O)[O-])C(c2cc(Br)ccc2F)N1` (stereo not shown), for which the “hERG current change (%, negative = inhibition) at 1uM” value was determined as 14.5%.

With `Cc1cc2oc(=O)cc(CN3CCN(C/C=C/c4ccccc4)CC3)c2cc1O`, the “hERG current change (%, negative = inhibition) at 1uM” value is -67.8%.

Consider `O=C(CN1CCN(Cc2ccc3c(c2)OCO3)CC1)Nc1ccc(F)cc1`, for which the “hERG current change (%, negative = inhibition) at 1uM” value is listed as -82.6%.

With `CNc1ncc(-c2nnnn2-c2ccccc2)c(-c2ccccc2)n1`, the “hERG current change (%, negative = inhibition) at 1uM” value is recorded as 8.07%.

`Cc1cccn2c(=O)c3cc(C(=O)NCC4CCCO4)c(=N)n(C4CCCCC4)c3nc12` (stereo not shown): the “hERG current change (%, negative = inhibition) at 1uM” value is -83.7%.

Turning to `CSc1ccc(/C=N/NC(=O)CN2CCN(Cc3ccc(C)cc3)CC2)cc1`, the “hERG current change (%, negative = inhibition) at 1uM” value was 2.67%.

With `CO/N=C/c1ccc(N2CCN(C(=O)c3ccc(C)cc3)CC2)c([N+](=O)[O-])c1`, the “hERG current change (%, negative = inhibition) at 1uM” value is on record as -67.2%.

For the molecule `COc1ccccc1C1=NCc2nnc(CSC)n2-c2ccc(Cl)cc21`, the “hERG current change (%, negative = inhibition) at 1uM” value is given as 0.0726%.

As to `Cc1ccc2cc(CCNC(=O)c3ccc(S(=O)(=O)N4CCOCC4)cc3)c(=O)[nH]c2c1C`, the “hERG current change (%, negative = inhibition) at 1uM” value is given as 11.8%.

As to `Cc1ccc(CNC(=O)c2nn(C)c(C)c2[N+](=O)[O-])cc1`, the “hERG current change (%, negative = inhibition) at 1uM” value is reported as 5.74%.

On to `O=C(Nc1ccnn1C1CCN(Cc2ccccc2)CC1)c1ccccc1Cl`, for which the “hERG current change (%, negative = inhibition) at 1uM” value is -53.1%.

As to `Cc1ccccc1N1C(=O)c2ccccc2NC1c1ccncc1` (stereo not shown), the “hERG current change (%, negative = inhibition) at 1uM” value amounted to 13%.

On to `O=C(c1cc([N+](=O)[O-])ccc1N1CCCCC1)N1CCCCC1`, for which the “hERG current change (%, negative = inhibition) at 1uM” value was -6.51%.

Take `O=[N+]([O-])c1cccc(N(CC(O)CN2CCCCC2)S(=O)(=O)c2ccccc2)c1` (stereo not shown): the “hERG current change (%, negative = inhibition) at 1uM” value amounted to -24.2%.

On to `Nc1nc(SCC(=O)c2cccc([N+](=O)[O-])c2)n[nH]1`, for which the “hERG current change (%, negative = inhibition) at 1uM” value is 5.93%.

With `Cn1c(C(=O)c2ccccc2[N+](=O)[O-])nc2ccccc21`, the “hERG current change (%, negative = inhibition) at 1uM” value worked out at -9.27%.

In the case of `Cc1ccccc1N1CCN(C2CCCN(C(=O)c3ccc(Cl)s3)C2)CC1` (stereo not shown), the “hERG current change (%, negative = inhibition) at 1uM” value stood at 1.61%.

For `Cc1cc(N2C(=O)C(O)=C(C(=O)c3cccs3)C2c2ccc(F)cc2)no1` (stereo not shown), the “hERG current change (%, negative = inhibition) at 1uM” value is given as 14.8%.

In the case of `O=C(O)CCn1cc(C=C2C(=O)NC(=O)NC2=O)c(-c2cc3ccccc3oc2=O)n1`, the “hERG current change (%, negative = inhibition) at 1uM” value is on record as 20.6%.

Take `Cc1cccn2c(=O)c3cc(C(=O)NC4CCCC4)c(=N)n(CCCN4CCOCC4)c3nc12`: the “hERG current change (%, negative = inhibition) at 1uM” value was -77.5%.

Turning to `Cc1cc(C)n2nc(-c3cnn(C)c3C(F)(F)F)cc2n1`, the “hERG current change (%, negative = inhibition) at 1uM” value is reported as 1.96%.

In the case of `COc1ccc(C(=O)C2CCCN(Cc3cccn3-c3nccs3)C2)cc1F` (stereo not shown), the “hERG current change (%, negative = inhibition) at 1uM” value is -91.4%.

For the molecule `Cc1ccc(Nc2nc(N)nc(CN3CCN(C(=O)c4ccco4)CC3)n2)cc1Cl`, the “hERG current change (%, negative = inhibition) at 1uM” value is -54.1%.

Turning to `O=C1CCCc2oc3c(cc(NS(=O)(=O)c4ccc5c6c(cccc46)C(=O)N5)c4ccccc43)c21`, the “hERG current change (%, negative = inhibition) at 1uM” value was -6.54%.

In the case of `CCc1ccc(NC(=O)c2nc(S(=O)(=O)Cc3ccccc3)ncc2Cl)cc1`, the “hERG current change (%, negative = inhibition) at 1uM” value came out at 20.7%.

`Cc1ccccc1CC1(CO)CCCN(C(=O)c2cc(Cl)ccc2F)C1` (stereo not shown): the “hERG current change (%, negative = inhibition) at 1uM” value worked out at 14.5%.

With `Cc1ccccc1C(=O)Nc1ccnn1C1CCN(Cc2cnn(C(C)C)c2)CC1`, the “hERG current change (%, negative = inhibition) at 1uM” value is listed as -27.3%.

Turning to `CCc1ccc2c(CN(CC)Cc3nc4ccccc4c(=O)[nH]3)cc(=O)oc2c1`, the “hERG current change (%, negative = inhibition) at 1uM” value was -60.5%.

Take `O=C(OCc1cnc(Cl)s1)c1cccc(Cl)c1`: the “hERG current change (%, negative = inhibition) at 1uM” value is -5.8%.

`CC(NC(=S)NCCCN1CCOCC1)C12CC3CC(CC(C3)C1)C2` (stereo not shown): the “hERG current change (%, negative = inhibition) at 1uM” value was 12.9%.

As for `O=C(Nc1cccc(-c2cccc(F)c2)c1)C1CCN(C2CCOCC2)CC1`, the “hERG current change (%, negative = inhibition) at 1uM” value was -67.8%.

As to `Cc1ccc2c(CN3CCOCC3)cc(=O)oc2c1`, the “hERG current change (%, negative = inhibition) at 1uM” value is on record as -6.01%.

With `Fc1cccc(CCN2CCNC[C@@H]2CC2CCCCC2)c1`, the “hERG current change (%, negative = inhibition) at 1uM” value amounted to 1.12%.

Consider `CN(C)CCCNC1=CC(=O)CC(c2ccccc2)C1` (stereo not shown), for which the “hERG current change (%, negative = inhibition) at 1uM” value turned out to be -1.56%.

With `Br.Cc1ccc(C)c(C(=O)CN2C3=NCCCN3c3ccccc32)c1`, the “hERG current change (%, negative = inhibition) at 1uM” value came out at -43%.

As to `CCOC(=O)c1[nH]c2ccc(OCC)cc2c1NC(=O)CN1CCN(c2ccccc2)CC1`, the “hERG current change (%, negative = inhibition) at 1uM” value is on record as 15.9%.

As to `CC1CN(C(=O)Nc2ccc(F)cc2F)CC(C)O1` (stereo not shown), the “hERG current change (%, negative = inhibition) at 1uM” value worked out at -1.61%.

Turning to `COc1ccc(NC(=O)CSc2nnc(Cn3cnc([N+](=O)[O-])n3)n2C)cc1`, the “hERG current change (%, negative = inhibition) at 1uM” value was 12.5%.
